# Reference: PubChem BioAssay (NCATS)
# Results filed as inconclusive are left out. Where a call stands in place of a potency, no number is given. A number with no mark means an inactive call. Calls of active or inactive are those of the source. Calls follow the shape of the dose curve; as a rule, active = well fitted curve in the direction sought with a large enough effect; inconclusive = small, poorly fitted or top-dose-only effect, or another doubt; inactive = no such curve, though single readings can be large; an effect the other way counts as inactive or inconclusive.
# How the values were obtained:
# [1] = target: ATP-dependent 6-phosphofructokinase (Trypanosoma brucei brucei) (UniProt O15648); test: qHTS Assay to Find Inhibitors of T. brucei phosphofructokinase: hit validation (AID 492961)
# Method in brief: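 Luminescence from ADP-Glo reports ADP generated as T. brucei PFK (1.25 nM) phosphorylates 0.5 mM fructose-6-phosphate using 0.1 mM ATP. Reactions ran 45 min at room temperature, pH 8.0.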
# [2] = target: Ubiquitin carboxyl-terminal hydrolase 1 (Homo sapiens) (UniProt O94782); test: Inhibitors of USP1/UAF1: Pilot qHTS (AID 504865); also: potency is read from the fitted curve at half-maximal effect; nearly all actives have a fitted effect of over 35% in size
# Method in brief: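 USP1/UAF1 complex at 1 nM preincubated 15 min at room temperature with compound, then Ub-Rho substrate added at 150 nM final. Fluorescence (480/540 nm) read kinetically in 50 mM HEPES pH 7.8, 0.5 mM EDTA, 1 mM TCEP, 0.1 mg/ml BSA, 0.01% Tween-20.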
# [3] = target: Luciferin 4-monooxygenase (Photinus pyralis) (UniProt P08659); test: Biochemical firefly luciferase enzyme assay for NPC (AID 624030); also: potency is read from the fitted curve at half-maximal effect; nearly all actives have a fitted effect of over 70% in size
# Method in brief: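 Purified P. pyralis luciferase at 10 nM in 50 mM Tris Acetate (final), luminescence read within 5 minutes of enzyme addition to compounds. Activity normalised to PTC124 versus DMSO; concentration-response curves classed by r2, magnitude and activity.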
# [4] = S16 Schwann cell viability assay (CellTiter-Glo assay) (AID 624031);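 also: cellular ATP luminescence as a viability measure; nearly all actives have a fitted effect of over 70% in size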
# Method in brief: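 Luminescent ATP read-out (CellTiter-Glo) after 24 h compound exposure of native S16 rat Schwann cells at 37 °C. Signals were normalized between cell-free wells and DMSO-treated cells, set as 0% activity.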
# [5] = S16 Schwann cell PMP22 intronic element firefly luciferase assay (AID 624032); also: nearly all actives have a fitted effect of over 30% in size
# Method in brief: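 Rat S16 Schwann cells stably carrying firefly luciferase driven by a PMP22 intronic element, in 10% FBS, treated 24 h at 37 C. ONE-Glo luminescence normalized to PTC124 control and DMSO (0%); curves classed by r2, magnitude and activity.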
# Furin (Homo sapiens) = Furin (Homo sapiens) (UniProt P09958); test: Furin counterscreen qHTS for Zika virus inhibitors (AID 1347149); also: potency is read from the fitted curve at half-maximal effect; nearly all actives have a fitted effect of over 70% in size
# Method in brief: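 Fluorogenic cleavage of BOC-RVRR-AMC (2 microM final, Km ~15 µM) was monitored (ex 340, em 450 nm) at 37C after 15 min RT preincubation of 5 nM furin with compounds in HEPES pH 7.0 buffer with CaCl2 and Triton X-100. Percent inhibition was fitted to a 4-parameter Hill curve.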
# [6] = Confirmatory screen GU Rhodamine qHTS for Zika virus inhibitors qHTS (AID 1347157); also: potency is read from the fitted curve at half-maximal effect; nearly all actives have a fitted effect of over 70% in size
# Method in brief: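 Compounds, tested up to 114 microM, were incubated for 15 minutes with 25 nM unlinked NS2B-NS3 protease at pH 8.0. Cleavage of 1.5 microM Rhodamine110 substrate was then followed by fluorescence for 15 minutes.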
# [7] = Confirmatory screen NINDS Rhodamine qHTS for Zika virus inhibitors (AID 1347161); also: potency is read from the fitted curve at half-maximal effect; nearly all actives have a fitted effect of over 60% in size
# Method in brief: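 Enzyme (25 nM, linked NS2B-NS3) was preincubated 15 min with compound in 10 mM Tris-HCl pH 8.0, 0.01% Tween 20. Rhodamine110 substrate (1.5 microM) was then added and fluorescence read at start and after 15 min.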
# [8] = Tertiary RLuc qRT-PCR qHTS assay for Zika virus inhibitors (AID 1347169); also: top concentration of the series differs between compounds; nearly all actives have a fitted effect of over 55% in size
# Method in brief: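 Vero cells (1,000/well) infected with recombinant ZIKV-RLuc (Cambodian) at MOI 1-2 after compound addition, 48-72 hrs at 37 degrees C. Live-cell Renilla luciferase substrate added; luminescence read after 1-1.5 hrs.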
# [9] = qHTS profiling for inhibitors of Plasmodium falciparum proliferation (AID 504749); also: nearly all actives have a fitted effect of over 60% in size; conditions: P. falciparum in erythrocytes, SYBR Green DNA, 72 h, at 28.7 µM (top of the series)
# Method in brief: (§1)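 P. falciparum-infected erythrocytes (0.3% parasitemia, 2.5% hematocrit) incubated with compound 72 h at 37 C, 5% CO2. Parasite DNA detected by SYBR Green after lysis, overnight at room temperature; normalised to 0.29 uM artemisinin and DMSO.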
# 3D7 = test: as above; conditions: P. falciparum in erythrocytes, SYBR Green DNA, 72 h; series mostly up to 28.7 µM
# Method in brief: as §1
# AA1029 = test: as above; conditions: P. falciparum in erythrocytes, SYBR Green DNA, 72 h; series mostly up to 28.7 µM
# Method in brief: as §1
# AS120 = test: as above; conditions: P. falciparum in erythrocytes, SYBR Green DNA, 72 h; series mostly up to 28.7 µM
# Method in brief: as §1
# ATS189 = test: as above; conditions: P. falciparum in erythrocytes, SYBR Green DNA, 72 h; series mostly up to 28.7 µM
# Method in brief: as §1
# ATS95 = test: as above; conditions: P. falciparum in erythrocytes, SYBR Green DNA, 72 h; series mostly up to 28.7 µM
# Method in brief: as §1
# C2A = test: as above; conditions: P. falciparum in erythrocytes, SYBR Green DNA, 72 h; series mostly up to 28.7 µM
# Method in brief: as §1
# CP185 = test: as above; conditions: P. falciparum in erythrocytes, SYBR Green DNA, 72 h; series mostly up to 28.7 µM
# Method in brief: as §1
# CP191 = test: as above; conditions: P. falciparum in erythrocytes, SYBR Green DNA, 72 h; series mostly up to 28.7 µM
# Method in brief: as §1
# CP192 = test: as above; conditions: P. falciparum in erythrocytes, SYBR Green DNA, 72 h; series mostly up to 28.7 µM
# Method in brief: as §1
# CP194 = test: as above; conditions: P. falciparum in erythrocytes, SYBR Green DNA, 72 h; series mostly up to 28.7 µM
# Method in brief: as §1
# CP201 = test: as above; conditions: P. falciparum in erythrocytes, SYBR Green DNA, 72 h; series mostly up to 28.7 µM
# Method in brief: as §1
# CP211 = test: as above; conditions: P. falciparum in erythrocytes, SYBR Green DNA, 72 h; series mostly up to 28.7 µM
# Method in brief: as §1
# CP217 = test: as above; conditions: P. falciparum in erythrocytes, SYBR Green DNA, 72 h; series mostly up to 28.7 µM
# Method in brief: as §1
# CP237 = test: as above; conditions: P. falciparum in erythrocytes, SYBR Green DNA, 72 h; series mostly up to 28.7 µM
# Method in brief: as §1
# CP238 = test: as above; conditions: P. falciparum in erythrocytes, SYBR Green DNA, 72 h; series mostly up to 28.7 µM
# Method in brief: as §1
# CP250 = test: as above; conditions: P. falciparum in erythrocytes, SYBR Green DNA, 72 h; series mostly up to 28.7 µM
# Method in brief: as §1
# CP252 = test: as above; conditions: P. falciparum in erythrocytes, SYBR Green DNA, 72 h; series mostly up to 28.7 µM
# Method in brief: as §1
# CP256 = test: as above; conditions: P. falciparum in erythrocytes, SYBR Green DNA, 72 h; series mostly up to 28.7 µM
# Method in brief: as §1
# CP260 = test: as above; conditions: P. falciparum in erythrocytes, SYBR Green DNA, 72 h; series mostly up to 28.7 µM
# Method in brief: as §1
# CP262 = test: as above; conditions: P. falciparum in erythrocytes, SYBR Green DNA, 72 h; series mostly up to 28.7 µM
# Method in brief: as §1
# Ubiquitin carboxyl-terminal hydrolase 1 (Homo sapiens), sequence (O94782 whole entry, looked up): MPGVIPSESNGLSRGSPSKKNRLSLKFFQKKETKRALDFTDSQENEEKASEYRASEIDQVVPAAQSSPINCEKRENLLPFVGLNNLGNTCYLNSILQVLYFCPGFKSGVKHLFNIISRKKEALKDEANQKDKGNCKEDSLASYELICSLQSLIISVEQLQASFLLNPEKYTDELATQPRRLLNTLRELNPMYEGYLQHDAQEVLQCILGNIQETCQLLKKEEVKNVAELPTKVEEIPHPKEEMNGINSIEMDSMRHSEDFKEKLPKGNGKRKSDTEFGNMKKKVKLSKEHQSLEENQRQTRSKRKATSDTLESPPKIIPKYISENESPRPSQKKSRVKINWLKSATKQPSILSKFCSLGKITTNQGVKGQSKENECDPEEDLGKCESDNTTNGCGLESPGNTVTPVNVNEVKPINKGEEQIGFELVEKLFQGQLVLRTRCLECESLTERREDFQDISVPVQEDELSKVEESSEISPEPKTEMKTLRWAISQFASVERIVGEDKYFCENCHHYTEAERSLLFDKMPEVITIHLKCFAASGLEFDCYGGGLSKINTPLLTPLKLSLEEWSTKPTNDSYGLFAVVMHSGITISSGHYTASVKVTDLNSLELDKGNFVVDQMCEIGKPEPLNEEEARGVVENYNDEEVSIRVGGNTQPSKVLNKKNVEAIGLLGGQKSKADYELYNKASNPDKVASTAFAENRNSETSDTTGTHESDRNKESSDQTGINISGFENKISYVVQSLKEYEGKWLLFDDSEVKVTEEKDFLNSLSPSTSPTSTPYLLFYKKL
# Furin (Homo sapiens), sequence (P09958 whole entry, looked up): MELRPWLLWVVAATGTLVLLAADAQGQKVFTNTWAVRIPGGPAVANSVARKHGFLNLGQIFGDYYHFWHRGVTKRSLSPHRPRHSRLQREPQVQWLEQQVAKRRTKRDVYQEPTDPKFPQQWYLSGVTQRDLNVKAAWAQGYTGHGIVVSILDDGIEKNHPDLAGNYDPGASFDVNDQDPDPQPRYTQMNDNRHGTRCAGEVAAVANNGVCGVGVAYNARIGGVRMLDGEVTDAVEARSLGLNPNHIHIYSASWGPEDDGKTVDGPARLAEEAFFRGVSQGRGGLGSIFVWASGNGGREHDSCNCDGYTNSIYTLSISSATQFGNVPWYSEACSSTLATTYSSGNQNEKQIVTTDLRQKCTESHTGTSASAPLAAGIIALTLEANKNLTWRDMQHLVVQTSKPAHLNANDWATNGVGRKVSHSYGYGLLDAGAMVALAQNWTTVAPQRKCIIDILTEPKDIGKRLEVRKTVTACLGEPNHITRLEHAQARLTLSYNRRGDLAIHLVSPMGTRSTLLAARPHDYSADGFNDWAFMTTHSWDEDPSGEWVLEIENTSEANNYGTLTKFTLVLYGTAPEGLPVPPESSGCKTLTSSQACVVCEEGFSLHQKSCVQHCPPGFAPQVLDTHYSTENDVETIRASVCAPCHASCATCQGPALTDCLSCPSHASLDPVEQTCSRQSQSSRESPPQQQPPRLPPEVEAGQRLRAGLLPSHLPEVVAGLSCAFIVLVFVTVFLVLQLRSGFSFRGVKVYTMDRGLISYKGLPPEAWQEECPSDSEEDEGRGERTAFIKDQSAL
# Luciferin 4-monooxygenase (Photinus pyralis), sequence (P08659 whole entry, looked up): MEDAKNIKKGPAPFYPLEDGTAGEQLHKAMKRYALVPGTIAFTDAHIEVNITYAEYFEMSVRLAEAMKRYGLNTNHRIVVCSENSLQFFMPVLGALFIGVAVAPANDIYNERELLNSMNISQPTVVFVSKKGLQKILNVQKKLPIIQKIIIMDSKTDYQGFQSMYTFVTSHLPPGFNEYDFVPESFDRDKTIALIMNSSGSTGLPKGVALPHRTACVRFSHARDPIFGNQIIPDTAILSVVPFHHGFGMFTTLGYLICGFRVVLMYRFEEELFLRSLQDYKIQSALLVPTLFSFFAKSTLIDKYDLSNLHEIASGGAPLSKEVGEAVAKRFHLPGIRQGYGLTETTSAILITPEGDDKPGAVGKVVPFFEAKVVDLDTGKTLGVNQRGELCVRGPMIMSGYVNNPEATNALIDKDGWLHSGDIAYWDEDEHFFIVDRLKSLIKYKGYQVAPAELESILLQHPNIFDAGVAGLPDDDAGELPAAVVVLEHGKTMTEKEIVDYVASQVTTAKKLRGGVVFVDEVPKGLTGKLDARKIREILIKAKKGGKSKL
# ATP-dependent 6-phosphofructokinase (Trypanosoma brucei brucei), sequence (O15648 whole entry, looked up): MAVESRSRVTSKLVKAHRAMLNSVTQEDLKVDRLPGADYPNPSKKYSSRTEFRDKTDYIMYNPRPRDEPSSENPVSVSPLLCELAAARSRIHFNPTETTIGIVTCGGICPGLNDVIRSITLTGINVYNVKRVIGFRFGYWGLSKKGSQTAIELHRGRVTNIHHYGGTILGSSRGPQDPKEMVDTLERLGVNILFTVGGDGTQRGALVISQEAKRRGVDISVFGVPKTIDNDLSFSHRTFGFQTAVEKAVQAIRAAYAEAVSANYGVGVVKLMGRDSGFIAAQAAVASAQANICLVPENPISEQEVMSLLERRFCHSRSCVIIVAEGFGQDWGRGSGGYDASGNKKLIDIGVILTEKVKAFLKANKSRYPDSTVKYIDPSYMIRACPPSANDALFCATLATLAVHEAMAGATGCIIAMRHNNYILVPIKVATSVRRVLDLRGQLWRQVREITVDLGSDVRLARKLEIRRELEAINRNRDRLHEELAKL
smiles,measurement,setting,value
CC(C)(O)c1ccccc1CC[C@H](SCC1(CC(=O)O)CC1)c1cccc(/C=C/c2ccc3ccc(Cl)cc3n2)c1,outcome,[1],inactive
same,Potency,[2],39.8 µM (active)
same,Potency,[3],11.4 µM (active)
same,outcome,[4],inactive
same,Potency,[5],inactive
same,Potency,Furin (Homo sapiens),52.7 µM (active)
same,Potency,[6],11.2 µM (active)
same,Potency,[7],22.4 µM (active)
same,Potency,[8],inactive
same,"activity, negative = inhibition",[9]; parasite line A,-2.01%
same,"activity, negative = inhibition",[9]; parasite line B,-18.3%
same,Potency,3D7,inactive
same,Potency,AA1029,inactive
same,Potency,AS120,inactive
same,Potency,ATS189,inactive
same,Potency,ATS95,inactive
same,Potency,C2A,inactive
same,Potency,CP185,inactive
same,Potency,CP191,inactive
same,Potency,CP192,inactive
same,Potency,CP194,inactive
same,Potency,CP201,inactive
same,Potency,CP211,inactive
same,Potency,CP217,inactive
same,Potency,CP237,inactive
same,Potency,CP238,inactive
same,Potency,CP250,inactive
same,Potency,CP252,inactive
same,Potency,CP256,inactive
same,Potency,CP260,inactive
same,Potency,CP262,inactive
